# This is part of a sample that, as a whole, favours compounds with a hit. Of some 79,000 tested, about 15% had one in any assay. A number with no mark means an inactive call. Calls of active or inactive are those of the source. Cut-off read from the data, not from the text of the source: active = growth inhibition above about 70%; inactive = the rest.
# Test: NCI Yeast Anticancer Drug Screen. Data for the cln2 rad14 strain (AID 165);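 note: 0% = growth equal to vehicle treated cultures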
# Conditions: S. cerevisiae cln2 rad14 strain, at 50.0 µM (retest, dose inferred, filed as 5.0), stronger effect = higher value
# Summary of the method: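 The screen exposed genetically defined yeast (cln2 rad14) to test compounds and scored growth inhibition relative to vehicle-treated controls.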
row,SMILES,growth inhibition
1,CCCCCCCCCCCCOP(=O)(N1CC1(C)C)N1CC1(C)C (stereo not drawn),72% (active)
2,Cc1cccc(/C=N/NC(=S)Nc2ccc(Cl)cc2)n1,96% (active)
3,CN1CCCCC1c1cc2c3ccccc3ccn2c1-c1ccccc1 (stereo not drawn),92% (active)
4,CN(Cc1ccccc1)CC(O)c1cc(-c2ccc(Cl)cc2)nc2ccccc12 (stereo not drawn),99% (active)
5,OC1CCN(c2c3ccccc3nc3ccccc23)CC1,23%
6,CCC1=C(c2ccc(OC(C)=O)cc2)Cc2cc(OC(C)=O)ccc21,79% (active)
7,Cc1cccc(C)c1NC(=O)CSC(N)=O,-1%
8,c1ccc([B-](c2ccccc2)(c2ccccc2)c2ccccc2)cc1,-16%
9,[Fe+2].c1cc[cH-]c1.c1ccc(-c2ccc[cH-]2)cc1,16%
10,O=C(CC1(O)CCCCC1)OC1CCCC1,19%
11,OC1(c2ccccc2)c2ccccc2Sc2ccccc21,99% (active)
12,CC(CN(C)C)C(=O)/C=C/c1ccc(C(C)C)cc1 (stereo not drawn),26%
13,CSc1cccc(N2C(=O)C=CC2=O)c1,100% (active)
14,O=c1c2ccccc2nc(-c2ccccc2)n1NC(=S)Nc1ccc(Cl)cc1[N+](=O)[O-],14%
15,COc1ccc(OC(C)=O)c2c1CCC=CC2=O,80% (active)
16,CC(=O)Nc1ccc2c(c1)Cc1cccc(F)c1-2,7%
17,CCC(c1ccc(O)cc1)C(O)(CC)c1ccc(O)cc1 (stereo not drawn),-1%
18,Cn1c(-c2ccccc2)c(CCNC(=O)C2CCC2)c2ccccc21,7%
19,FC(F)(F)c1ccccc1NC(=S)SCc1ccco1,17%
20,O=[N+]([O-])C1=Cc2cc(Cl)ccc2OC1c1cccc2ccccc12 (stereo not drawn),80% (active)
21,NC(=O)c1c(Cl)nc2n1CCS2,-7%
22,CCCCCC(C)C1=NC(C)(C)CC(C)O1 (stereo not drawn),-64%
23,CCCCCCCCCCCCCCCCN(C)c1ccc(S(=O)(=O)O)cc1[N+](=O)[O-],48%
24,O=C(c1cccnc1)N(C1CCCCC1)C1CCCCC1,9%

# Same assay, conditions: S. cerevisiae cln2 rad14 strain, at 50.0 µM, stronger effect = higher value
row,SMILES,growth inhibition
1,Cc1ccc(/C=C2\CCCC(CN3CCCCC3)C2=O)cc1 (stereo not drawn),73.3% (active)
2,Oc1ccc(CCCCCc2ccc(O)cc2)cc1,99.2% (active)
3,COC(=O)c1ccccc1CC(Cc1ccc2c(c1)CCC2)C(=O)OC (stereo not drawn),13.7%
4,CN=C1NS(=O)(=O)c2ccccc21,19.1%
5,CCCCC/C(=C/C=C/c1ccc(Cl)cc1)CN(C)C,99.5% (active)
6,O=S(=O)(O)c1ccc2c(c1)C1C(C3C2C2(Cl)C(Cl)=C(Cl)C3(Cl)C2(Cl)Cl)C2(Cl)C(Cl)=C(Cl)C1(Cl)C2(Cl)Cl (stereo not drawn),83.7% (active)
7,Cc1ccc(S(=O)(=O)N/N=C/c2oc(-c3cccc([N+](=O)[O-])c3)c(-c3cccc([N+](=O)[O-])c3)c2[N+](=O)[O-])cc1,91.7% (active)
8,CCN(CC)C(C)(C)C(=O)/C=C/c1ccc(Cl)cc1,-5%
9,Fc1ccc(NC(=S)SCc2ccc(Cl)c(Cl)c2)c(F)c1,98.8% (active)
10,CC[C@@]1(OP(=O)(O)O)C(=O)OCc2c1cc1n(c2=O)Cc2cc3ccccc3nc2-1,67%
11,CC(C)C1=CC2=CCC3C(C)(C(=O)O)CCCC3(C)C2CC1 (stereo not drawn) (tested in a mixture with another compound),88.5% (active)
12,C=CCSc1nc2ccccc2c(=O)n1Cc1ccco1,-54.2%
13,COC(=O)c1c(C)cccc1C1CN=NC12Cc1ccc(C)c(C)c1C2=O (stereo not drawn),54.1%
14,CC(=O)N=C1N(/C=C2\C(=O)Oc3ccccc3C2=O)C(=O)/C(=C/c2cccc(Cl)c2Cl)N1C,-21.8%
15,O=C1NC(CSSCC2NC(=O)N(c3ccccc3)C2=O)C(=O)N1c1ccccc1 (stereo not drawn),58.1%
16,CCCCCCCCCCCCOP(=O)(N1CC1(C)C)N1CC1(C)C (stereo not drawn),34.2%
17,Cc1cccc(/C=N/NC(=S)Nc2ccc(Cl)cc2)n1,86.5% (active)
18,CN1CCCCC1c1cc2c3ccccc3ccn2c1-c1ccccc1 (stereo not drawn),94.8% (active)
19,CN(Cc1ccccc1)CC(O)c1cc(-c2ccc(Cl)cc2)nc2ccccc12 (stereo not drawn),98.4% (active)
20,OC1CCN(c2c3ccccc3nc3ccccc23)CC1,37.4%

row,SMILES,growth inhibition
1,CCC1=C(c2ccc(OC(C)=O)cc2)Cc2cc(OC(C)=O)ccc21,4%
2,Cc1cccc(C)c1NC(=O)CSC(N)=O,56.1%
3,c1ccc([B-](c2ccccc2)(c2ccccc2)c2ccccc2)cc1,98.4% (active)
4,[Fe+2].c1cc[cH-]c1.c1ccc(-c2ccc[cH-]2)cc1,16.9%
5,O=C(CC1(O)CCCCC1)OC1CCCC1,62.8%
6,OC1(c2ccccc2)c2ccccc2Sc2ccccc21,99% (active)
7,CC(CN(C)C)C(=O)/C=C/c1ccc(C(C)C)cc1 (stereo not drawn),25.8%
8,CSc1cccc(N2C(=O)C=CC2=O)c1,91.5% (active)
9,O=c1c2ccccc2nc(-c2ccccc2)n1NC(=S)Nc1ccc(Cl)cc1[N+](=O)[O-],-29.4%
10,COc1ccc(OC(C)=O)c2c1CCC=CC2=O,57%
11,CC(=O)Nc1ccc2c(c1)Cc1cccc(F)c1-2,9.1%
12,CCC(c1ccc(O)cc1)C(O)(CC)c1ccc(O)cc1 (stereo not drawn),26.1%
13,Cn1c(-c2ccccc2)c(CCNC(=O)C2CCC2)c2ccccc21,77.3% (active)
14,FC(F)(F)c1ccccc1NC(=S)SCc1ccco1,52.1%
15,O=[N+]([O-])C1=Cc2cc(Cl)ccc2OC1c1cccc2ccccc12 (stereo not drawn),87.1% (active)
16,NC(=O)c1c(Cl)nc2n1CCS2,8.4%
17,CCCCCC(C)C1=NC(C)(C)CC(C)O1 (stereo not drawn),32.4%
18,CCCCCCCCCCCCCCCCN(C)c1ccc(S(=O)(=O)O)cc1[N+](=O)[O-],68.6%
19,O=C(c1cccnc1)N(C1CCCCC1)C1CCCCC1,11.8%

# — PubChem BioAssay (NCI)
